Hit rate of the full screen: of about 310,000 compounds, about 14,000 (4.5%) showed an effect of 50% or more. The effect is printed as a negative number. This excerpt belongs to a sample that is enriched for strong results.
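Also: peak tail current of the secondary pulse compared with the same well before compound.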

This experiment deals with human ether-à-go-go-related gene (hERG) potassium channel (human, UniProt Q12809). Kind of experiment: primary screen, population patch clamp on CHO cells stably expressing hERG; higher = less effect of the substance.
Chain of human ether-à-go-go-related gene (hERG) potassium channel (Q12809 whole entry, looked up): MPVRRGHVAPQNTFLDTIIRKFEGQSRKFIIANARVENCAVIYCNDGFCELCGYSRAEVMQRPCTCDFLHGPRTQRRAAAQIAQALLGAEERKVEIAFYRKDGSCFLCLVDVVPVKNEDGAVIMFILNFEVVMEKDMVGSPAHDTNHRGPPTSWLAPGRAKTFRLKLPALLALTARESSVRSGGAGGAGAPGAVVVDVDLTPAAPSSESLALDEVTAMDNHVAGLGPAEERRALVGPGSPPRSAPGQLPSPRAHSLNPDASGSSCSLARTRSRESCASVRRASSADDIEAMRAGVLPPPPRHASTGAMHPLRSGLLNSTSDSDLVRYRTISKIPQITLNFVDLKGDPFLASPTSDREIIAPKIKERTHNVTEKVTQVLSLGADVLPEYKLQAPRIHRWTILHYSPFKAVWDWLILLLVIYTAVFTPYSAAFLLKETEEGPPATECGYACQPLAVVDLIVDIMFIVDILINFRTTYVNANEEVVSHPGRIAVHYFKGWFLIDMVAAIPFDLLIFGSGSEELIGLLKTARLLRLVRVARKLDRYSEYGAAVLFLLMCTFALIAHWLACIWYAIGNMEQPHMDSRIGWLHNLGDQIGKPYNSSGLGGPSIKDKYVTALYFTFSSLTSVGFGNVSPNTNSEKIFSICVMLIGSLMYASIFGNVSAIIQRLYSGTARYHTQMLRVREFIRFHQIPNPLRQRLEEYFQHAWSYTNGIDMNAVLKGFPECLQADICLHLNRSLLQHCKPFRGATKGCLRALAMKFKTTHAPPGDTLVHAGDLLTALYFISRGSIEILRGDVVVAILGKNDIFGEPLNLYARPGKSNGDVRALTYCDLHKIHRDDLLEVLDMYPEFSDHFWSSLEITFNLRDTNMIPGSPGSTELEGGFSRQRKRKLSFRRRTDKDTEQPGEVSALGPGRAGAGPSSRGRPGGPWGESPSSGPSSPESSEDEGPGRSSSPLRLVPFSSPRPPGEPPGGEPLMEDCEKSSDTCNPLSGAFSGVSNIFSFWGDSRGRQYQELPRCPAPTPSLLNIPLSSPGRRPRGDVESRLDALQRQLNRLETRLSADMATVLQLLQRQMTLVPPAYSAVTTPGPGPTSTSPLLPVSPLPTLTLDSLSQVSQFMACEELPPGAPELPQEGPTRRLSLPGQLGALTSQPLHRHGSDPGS
`CCN1C(=O)C(CC(=O)Nc2ccc(OC)cc2)N(Cc2cccnc2)C1=S` (centres unmarked): the “hERG current change (%, negative = inhibition) at 10uM” value is -2.39%. As for `OC(CNC1CCCCC1)c1ccccc1` (centres unmarked), the figure is 12.1%. Under `Cc1cc(F)ccc1S(=O)(=O)N1CCCCC1CCNC(=O)C(=O)NCc1ccccn1` (centres unmarked) stands -61.4%. Under `Cc1ccc(CNC(=O)C2CCCN(Cc3cnn(-c4ccccc4)c3-n3cccc3)C2)cc1` (centres unmarked) stands -65.3%; under `CCOC(=O)N1CCC(N2Cc3cccc(C(=O)N4CCN(c5cccc(C)c5C)CC4)c3C2=O)CC1`, -36.7%. Consider `CCN(CC)CCn1c(N)nc2ccccc21.Cl`, for which the “hERG current change (%, negative = inhibition) at 10uM” value was found to be 15.4%. Under `CCc1ccc2oc(-c3ccc(NC(C)=O)cc3)nc2c1` stands 10.7%; under `Cc1nc2ccccc2c(=O)n1-c1cccc(NS(=O)(=O)c2ccccc2)c1`, -20.9%; under `Cc1cc(N2CCN(c3ccc(F)cc3)CC2)nc(-c2ccccc2)n1`, -13.7%. As for `Cl.Clc1cccc(CN2C3=NCCCN3c3ccccc32)c1`, the figure is -75.4%. On to `CCC1=Nc2cc(C(=O)NCCN3CCOCC3)ccc2Sc2ccccc21`, for which the “hERG current change (%, negative = inhibition) at 10uM” value is listed as -15.3%.

With `CN1CC=C(/C=C/c2ccc(-c3ccccc3)cc2)CC1.Cl`, the “hERG current change (%, negative = inhibition) at 10uM” value is -50.1%. Under `CCC1CCCCN1CCCNC(=O)c1cn(CC)c2ccc(S(=O)(=O)N(C)C3CCCCC3)cc2c1=O` (centres unmarked) stands -79.8%; under `CC(=O)N1N=C(c2ccccc2)CC1c1cccc([N+](=O)[O-])c1` (centres unmarked), -27.3%; under `COCCN(CC1CCCN(C2Cc3ccccc3C2)C1)C(=O)CSC` (centres unmarked), -10.7%. As for `CC(C)C(C(=O)O)N1C(=O)/C(=C/c2cccn2C)SC1=S` (centres unmarked), the figure is -0.129%; as for `CCOc1ccc(C(=O)Nc2nnc(SCC(=O)NCC3CCCO3)s2)cc1OCC` (centres unmarked), 9.52%. As for `O=c1[nH]n2c(C(F)(F)F)cc(C3CC3)nc2c1N=Nc1ccccc1`, the figure is 12.2%; as for `CCOc1ccc(CSC(=N)N)cc1Cl.Cl`, -15.2%; as for `CCCCCCCCN1[C@@H](CC(=O)OC)c2cc(C(F)(F)F)ccc2S1(=O)=O`, 1.99%.

Take `O=C(CCN1CCN(Cc2ccccc2)CC1)Nc1cccc(Br)c1`: the “hERG current change (%, negative = inhibition) at 10uM” value is -63%. With `COc1ccc(NC(=O)CNC(=O)Cc2cccc3ccccc23)c(OC)c1`, the “hERG current change (%, negative = inhibition) at 10uM” value is on record as 2.01%. As for `COc1ccc(CN2CC=C(c3ccc(F)cc3)CC2)cc1Br`, the figure is -11.7%; as for `COc1ccccc1C(=O)NC(=O)CSc1nc(C)cs1`, 12%; as for `Cn1cccc1Cc1nnc(SCC(=O)NC2CCCC2)n1-c1ccc(F)cc1`, -19%.

As to `CCCCC(=O)Nc1ccc(C(=O)NNC(=O)CCCOc2ccc(Cl)cc2Cl)cc1`, the “hERG current change (%, negative = inhibition) at 10uM” value turned out to be 7.25%. In the case of `O=C(NCCCN1CCCCC1)c1ccc2c(c1)NC(=O)c1ccccc1S2`, the “hERG current change (%, negative = inhibition) at 10uM” value is recorded as -13.7%. For `Cc1cc(C)c(C(=O)N2CCCC(CNC(=O)C3(c4ccc(Cl)cc4)CC3)C2)c(=O)[nH]1` (centres unmarked), the “hERG current change (%, negative = inhibition) at 10uM” value is listed as 6.58%. As for `CCOc1ccccc1NC(=O)C1CCCN(c2c(CC)c(C)nc3ncnn23)C1` (centres unmarked), the figure is -65.1%; as for `COC(=O)c1nc2nc(C)cc(=O)n2[nH]1`, 20.2%. As for `S=C(NCCc1ccccc1)N1CCN(C2CCCCC2)CC1`, the figure is -63.4%; as for `CC(=O)CSc1nsc(SCC(C)=O)c1C#N`, 17.2%.

The values above are taken from paper PMC4336329 (PLoS ONE, 2015).
